This passage reports inhibition results from ChEMBL document CHEMBL1961873, “Compounds: GSK PKIS; Assays: Nanosyn kinase panel” (2012).

What is called inhibition is how much of the control response was suppressed. Read a high inhibition as a strong effect.

“And” between values parts separate entries of the source, which are not always exact repeats. Identical values can stand only once.

The first experiment relates to Leucine-rich repeat serine/threonine-protein kinase 2 (Homo sapiens), Q5S007 [G2019S]. The following applies: at 0.1 µM.
Chain of Leucine-rich repeat serine/threonine-protein kinase 2 (Homo sapiens), Q5S007 [G2019S] (Q5S007 whole entry G2019S): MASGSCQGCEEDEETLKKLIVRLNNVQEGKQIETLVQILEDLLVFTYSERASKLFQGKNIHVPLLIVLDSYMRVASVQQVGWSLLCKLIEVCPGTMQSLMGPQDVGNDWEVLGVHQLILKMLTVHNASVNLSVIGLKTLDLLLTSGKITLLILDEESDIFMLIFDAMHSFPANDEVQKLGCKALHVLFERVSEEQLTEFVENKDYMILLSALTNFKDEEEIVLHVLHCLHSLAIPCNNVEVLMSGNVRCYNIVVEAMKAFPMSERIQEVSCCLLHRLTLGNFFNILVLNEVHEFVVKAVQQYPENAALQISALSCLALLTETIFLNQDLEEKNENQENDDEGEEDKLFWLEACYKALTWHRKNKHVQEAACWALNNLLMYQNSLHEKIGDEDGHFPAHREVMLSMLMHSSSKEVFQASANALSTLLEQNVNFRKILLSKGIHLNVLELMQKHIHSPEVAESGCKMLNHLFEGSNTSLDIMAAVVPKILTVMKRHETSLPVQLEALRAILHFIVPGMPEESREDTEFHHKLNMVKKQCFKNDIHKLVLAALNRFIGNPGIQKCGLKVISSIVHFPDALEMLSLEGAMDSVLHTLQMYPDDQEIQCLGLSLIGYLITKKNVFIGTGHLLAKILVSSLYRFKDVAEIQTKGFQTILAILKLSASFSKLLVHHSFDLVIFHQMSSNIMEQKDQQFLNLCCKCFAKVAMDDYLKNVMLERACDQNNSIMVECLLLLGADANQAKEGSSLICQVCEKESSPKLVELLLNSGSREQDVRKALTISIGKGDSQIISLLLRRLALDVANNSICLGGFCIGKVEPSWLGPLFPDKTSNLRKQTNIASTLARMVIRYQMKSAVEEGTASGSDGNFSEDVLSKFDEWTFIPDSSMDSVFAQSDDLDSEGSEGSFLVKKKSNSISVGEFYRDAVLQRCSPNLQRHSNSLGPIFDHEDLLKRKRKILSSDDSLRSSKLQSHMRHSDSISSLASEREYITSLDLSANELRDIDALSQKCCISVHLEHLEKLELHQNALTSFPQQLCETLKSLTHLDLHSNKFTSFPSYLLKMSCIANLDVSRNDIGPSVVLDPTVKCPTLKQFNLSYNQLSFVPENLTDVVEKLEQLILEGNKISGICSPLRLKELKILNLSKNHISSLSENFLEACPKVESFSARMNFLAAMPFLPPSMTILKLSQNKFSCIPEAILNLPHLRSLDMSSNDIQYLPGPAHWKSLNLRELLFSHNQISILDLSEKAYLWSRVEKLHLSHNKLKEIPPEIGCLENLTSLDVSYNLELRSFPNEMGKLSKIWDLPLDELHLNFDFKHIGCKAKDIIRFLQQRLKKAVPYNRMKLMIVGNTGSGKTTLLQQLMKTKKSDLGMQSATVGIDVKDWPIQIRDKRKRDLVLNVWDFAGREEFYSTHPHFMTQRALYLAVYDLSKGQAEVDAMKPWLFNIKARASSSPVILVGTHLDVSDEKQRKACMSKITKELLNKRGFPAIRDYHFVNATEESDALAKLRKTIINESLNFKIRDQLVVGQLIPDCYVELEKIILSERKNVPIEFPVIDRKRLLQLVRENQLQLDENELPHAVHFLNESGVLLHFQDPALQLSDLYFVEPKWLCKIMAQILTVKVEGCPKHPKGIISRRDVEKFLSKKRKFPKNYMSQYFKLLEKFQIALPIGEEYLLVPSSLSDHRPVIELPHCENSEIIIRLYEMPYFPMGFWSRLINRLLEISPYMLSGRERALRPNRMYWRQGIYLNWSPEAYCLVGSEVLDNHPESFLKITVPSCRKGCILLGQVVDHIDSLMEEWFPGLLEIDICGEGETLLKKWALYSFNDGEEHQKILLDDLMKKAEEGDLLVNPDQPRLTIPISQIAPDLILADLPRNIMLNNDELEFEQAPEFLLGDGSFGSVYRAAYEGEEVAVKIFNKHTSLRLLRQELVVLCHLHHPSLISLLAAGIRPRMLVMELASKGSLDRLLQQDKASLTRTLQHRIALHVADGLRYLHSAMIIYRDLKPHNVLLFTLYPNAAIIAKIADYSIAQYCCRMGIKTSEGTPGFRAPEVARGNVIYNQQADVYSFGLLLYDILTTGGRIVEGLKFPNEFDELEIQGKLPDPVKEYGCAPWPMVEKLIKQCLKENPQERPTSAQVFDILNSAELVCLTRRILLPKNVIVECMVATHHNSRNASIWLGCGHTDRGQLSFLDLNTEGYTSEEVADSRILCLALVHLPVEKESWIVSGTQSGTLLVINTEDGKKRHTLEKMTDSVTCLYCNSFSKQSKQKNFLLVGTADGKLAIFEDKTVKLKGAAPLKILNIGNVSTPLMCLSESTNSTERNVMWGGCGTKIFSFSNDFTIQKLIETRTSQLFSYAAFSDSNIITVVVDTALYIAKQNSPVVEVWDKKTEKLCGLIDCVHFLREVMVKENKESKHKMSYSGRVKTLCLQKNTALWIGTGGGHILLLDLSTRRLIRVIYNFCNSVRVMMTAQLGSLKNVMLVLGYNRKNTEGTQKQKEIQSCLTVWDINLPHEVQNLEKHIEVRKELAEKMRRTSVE
Take `O=C1Nc2ccccc2/C1=C1\CCc2cc(O)ccc21`: the inhibition was determined as 22.1%.
On the same count and under the same terms, the figure for `CCS(=O)(=O)c1ccc(OC)c(Nc2ncc(-c3cccc(C(C)=O)c3)o2)c1` is 2.77%; for `Cc1ccc(-c2cc3c(NC(=O)C4CC4)ncnc3o2)cc1` it is 9.7%; for `COc1ccc(-c2nn3ncccc3c2-c2ccnc(Nc3ccc(F)c(F)c3)n2)cc1` it is 6.22%.
`O=C(Nc1n[nH]c2nnc(-c3cccnc3)cc12)C1CC1` gave an inhibition of 2.42%.
With `O=C(O[C@H]1CN[C@H](C#Cc2cc3ncnc(Nc4ccc5c(ccn5Cc5cc(F)ccc5F)c4)c3s2)C1)N1CCOCC1`, the inhibition is 3.23%.
For the compound `COc1cccc(Nc2nccc(-c3cnn4ncccc34)n2)c1`, the inhibition came to 13.3%.
`Nc1nccc(-c2c(-c3ccc(F)cc3)ncn2C2CCNCC2)n1`: the inhibition was 0.34% and 3.78%.
In turn, `NC(=O)c1ccc2c(-c3ccnc(NCCCO)n3)c(-c3ccc(F)cc3)nn2c1` registered an inhibition of 6.54%.
Consider `CS(=O)(=O)Nc1ccc(-c2cc(-c3ccccc3)cc(C(N)=O)c2N)cc1`, for which the inhibition turned out to be 3.87%.
Still for that read-out and setting: for `CS(=O)(=O)Nc1ccc(-c2ccc3c(NC(=O)C4CC4)n[nH]c3c2)cc1` the value was 9.88%.
On the same count and under the same terms, for `Cn1c(-c2nonc2N)nc2cnccc21` the value was 4.16%; for `CC1=C(C(=O)Nc2ccc3[nH]ncc3c2)C(c2ccc(F)cc2)N=C(c2ccc(C(F)(F)F)nc2)N1` (configuration not stated), 5.04%.
Still for that read-out and setting: for `c1ccc(-c2n[nH]cc2-c2ccnc(-c3ccc(OCCn4ccnc4)cc3)c2)nc1` the value was 3.12%.
The compound `CS(=O)(=O)CCNCc1ccc(-c2ccc3ncnc(Nc4ccc(OCc5cccc(C(F)(F)F)c5)cc4)c3c2)o1` displayed an inhibition of 4.24%.
The same measure, in the same setting: for `FC(F)(F)CNc1nccc(-c2cnn3ncccc23)n1` the value was 5.03%.
The compound `COc1ccc2ncn(-c3cc(O[C@H](C)c4ccccc4C(F)(F)F)c(C(N)=O)s3)c2c1` came in with an inhibition of 5.16%.
The compound `N#Cc1cccc(Nc2ncc(-c3ccccc3)o2)c1` showed an inhibition of 1.64%.
The same measure, in the same setting: the figure for `CCN1CCC(C(=O)Nc2n[nH]c3nnc(-c4cccc(F)c4F)cc23)CC1` is 2.15%.
On the same count and under the same terms, for `CNC(=O)c1ncccc1Nc1nc(Nc2cc3c(cc2OC)CCCN3C(=O)CN(C)C)nc2[nH]ccc12` the value was 65.3%.
Same read-out and setting: the figure for `CNC(=O)c1cncc(/C=C/c2ccccc2C)c1` is 4.65%.
`CS(=O)(=O)CCNCc1ccc(-c2ccc3ncnc(Nc4ccc(OCc5ccccc5)cc4)c3c2)o1` registered an inhibition of 2.93%.
The same measure, in the same setting: for `CS(=O)(=O)CCNCc1ccoc1-c1ccc2ncnc(Nc3ccc(OCc4ccccc4)cc3)c2c1` the value was 2.44%.
The same measure, in the same setting: the figure for `COc1cc2c(cc1Nc1nc(Nc3cccc(F)c3C(N)=O)c3cc[nH]c3n1)N(C(=O)CN1CCN(C(C)C)CC1)CC2` is 41.5%.
The same measure, in the same setting: for `CN1CCC(n2cnc(-c3ccc(F)cc3)c2-c2ccnc(NCCO)n2)CC1` the value was 4.69%; for `CCn1c(-c2nonc2N)nc2cncc(C(=O)NCCNC)c21`, 13%.
Compound `OCCCNc1nccc(-c2c(-c3ccc(F)cc3)nn3cc(C(F)(F)F)ccc23)n1` returned an inhibition of 2.62%.
Still for that read-out and setting: for `NS(=O)(=O)c1ccc(N/N=C2\C(=O)Nc3ccc(C(=O)NCc4ccncc4)cc32)cc1` the value was 6.07%; for `CC1(C)CC(n2cnc(-c3ccc(F)cc3)c2-c2ccnc(N)n2)CC(C)(C)N1`, 2.37%.
The same measure, in the same setting: the figure for `COC(=O)Nc1nc2ccc(Oc3ccc(NC(=O)Nc4cc(C(F)(F)F)ccc4F)cc3)cc2s1` is 9.18%; for `COc1c(C(N)=O)cc(-c2ccc(Cl)cc2)cc1-c1ccc(S(N)(=O)=O)cc1` it is 3.53%.

The test system is the same in another experiment. The following applies: at 1 µM.
Compound `O=C1Nc2ccccc2/C1=C1\CCc2cc(O)ccc21` displayed an inhibition of 63.6%.
Still for that read-out and setting: the figure for `CCS(=O)(=O)c1ccc(OC)c(Nc2ncc(-c3cccc(C(C)=O)c3)o2)c1` is 11.8%; for `Cc1ccc(-c2cc3c(NC(=O)C4CC4)ncnc3o2)cc1` it is 16.6%.
Same read-out and setting: the figure for `COc1ccc(-c2nn3ncccc3c2-c2ccnc(Nc3ccc(F)c(F)c3)n2)cc1` is 7.92%.
Same read-out and setting: for `O=C(Nc1n[nH]c2nnc(-c3cccnc3)cc12)C1CC1` the value was 5.79%; for `O=C(O[C@H]1CN[C@H](C#Cc2cc3ncnc(Nc4ccc5c(ccn5Cc5cc(F)ccc5F)c4)c3s2)C1)N1CCOCC1`, 5.91%; for `COc1cccc(Nc2nccc(-c3cnn4ncccc34)n2)c1`, 54.8%.
Consider `Nc1nccc(-c2c(-c3ccc(F)cc3)ncn2C2CCNCC2)n1`, for which the inhibition was 4.42% and 3.38%.
On the same count and under the same terms, the figure for `NC(=O)c1ccc2c(-c3ccnc(NCCCO)n3)c(-c3ccc(F)cc3)nn2c1` is 9.18%; for `CS(=O)(=O)Nc1ccc(-c2cc(-c3ccccc3)cc(C(N)=O)c2N)cc1` it is 5.66%.
Still for that read-out and setting: for `CS(=O)(=O)Nc1ccc(-c2ccc3c(NC(=O)C4CC4)n[nH]c3c2)cc1` the value was 15.1%; for `Cn1c(-c2nonc2N)nc2cnccc21`, 20.5%; for `CC1=C(C(=O)Nc2ccc3[nH]ncc3c2)C(c2ccc(F)cc2)N=C(c2ccc(C(F)(F)F)nc2)N1` (configuration not stated), 26%.
`c1ccc(-c2n[nH]cc2-c2ccnc(-c3ccc(OCCn4ccnc4)cc3)c2)nc1` yielded an inhibition of 14.5%.
On to `CS(=O)(=O)CCNCc1ccc(-c2ccc3ncnc(Nc4ccc(OCc5cccc(C(F)(F)F)c5)cc4)c3c2)o1`, for which the inhibition is 7.8%.
The compound `FC(F)(F)CNc1nccc(-c2cnn3ncccc23)n1` had an inhibition of 9.11%.
Still for that read-out and setting: the figure for `COc1ccc2ncn(-c3cc(O[C@H](C)c4ccccc4C(F)(F)F)c(C(N)=O)s3)c2c1` is 31%.
On the same count and under the same terms, for `N#Cc1cccc(Nc2ncc(-c3ccccc3)o2)c1` the value was 4.25%.
The same measure, in the same setting: for `CCN1CCC(C(=O)Nc2n[nH]c3nnc(-c4cccc(F)c4F)cc23)CC1` the value was 1.7%.
The compound `CNC(=O)c1ncccc1Nc1nc(Nc2cc3c(cc2OC)CCCN3C(=O)CN(C)C)nc2[nH]ccc12` registered an inhibition of 64.5%.
Still for that read-out and setting: for `CNC(=O)c1cncc(/C=C/c2ccccc2C)c1` the value was 9.68%; for `CS(=O)(=O)CCNCc1ccc(-c2ccc3ncnc(Nc4ccc(OCc5ccccc5)cc4)c3c2)o1`, 7.35%; for `CS(=O)(=O)CCNCc1ccoc1-c1ccc2ncnc(Nc3ccc(OCc4ccccc4)cc3)c2c1`, 2.57%.
On the same count and under the same terms, the figure for `COc1cc2c(cc1Nc1nc(Nc3cccc(F)c3C(N)=O)c3cc[nH]c3n1)N(C(=O)CN1CCN(C(C)C)CC1)CC2` is 59.8%; for `CN1CCC(n2cnc(-c3ccc(F)cc3)c2-c2ccnc(NCCO)n2)CC1` it is 5.35%.
The same measure, in the same setting: for `CCn1c(-c2nonc2N)nc2cncc(C(=O)NCCNC)c21` the value was 51.8%.
In turn, `OCCCNc1nccc(-c2c(-c3ccc(F)cc3)nn3cc(C(F)(F)F)ccc23)n1` yielded an inhibition of 7.85%.
On to `NS(=O)(=O)c1ccc(N/N=C2\C(=O)Nc3ccc(C(=O)NCc4ccncc4)cc32)cc1`, for which the inhibition worked out at 30.8%.
In turn, `CC1(C)CC(n2cnc(-c3ccc(F)cc3)c2-c2ccnc(N)n2)CC(C)(C)N1` displayed an inhibition of 6.19%.
Same read-out and setting: the figure for `COC(=O)Nc1nc2ccc(Oc3ccc(NC(=O)Nc4cc(C(F)(F)F)ccc4F)cc3)cc2s1` is 37.8%.
Same read-out and setting: for `COc1c(C(N)=O)cc(-c2ccc(Cl)cc2)cc1-c1ccc(S(N)(=O)=O)cc1` the value was 9.4%.
